The values below come from PubChem BioAssay (NCI).

Each structure is given as a SMILES string. “And” between values parts separate entries of the source, which are not always exact repeats. Identical values can stand only once. The panel holds about 79,000 compounds, 15% with a hit somewhere; the sample as a whole holds those more often. Unmarked numbers belong to inactive results. The source made the active and inactive calls. Cut-off read from the data, not from the text of the source: active = growth inhibition above about 70%; inactive = the rest.

Assay [1] in a line: NCI Yeast Anticancer Drug Screen. Data for the rad50 strain (AID 155).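 Note: 0% = growth of vehicle-only cultures of the same strain.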 The conditions noted are these: S. cerevisiae rad50 strain growth inhibition; at 50.0 µM; active compounds read high. A digest of the protocol:
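Compounds were tested on a yeast strain with an engineered DNA damage repair alteration; the reported value is growth inhibition normalised to vehicle treatment.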

Assay [2] can be described thus: NCI Yeast Anticancer Drug Screen. Data for the mec2-1 strain (AID 157). As to conditions: S. cerevisiae mec2-1 strain, at 50.0 µM, active compounds read high. In outline:
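Yeast mec2-1 mutant treated with compound. Readout: growth inhibition vs vehicle controls.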

Assay [3] is described as follows: NCI Yeast Anticancer Drug Screen. Data for the sgs1 mgt1 strain (AID 161).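 Note: 0% = growth of cultures given vehicle only.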 The conditions noted are these: S. cerevisiae sgs1 mgt1 strain, at 50.0 µM, active compounds read high. A digest of the protocol: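 Inhibition of yeast growth, normalised to vehicle-treated controls, is reported for a strain bearing genetic alterations in DNA damage repair.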
Assay [4] is described as follows: NCI Yeast Anticancer Drug Screen. Data for the cln2 rad14 strain (AID 165).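 Note: 0% = growth equal to vehicle treated cultures.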 As to conditions: S. cerevisiae cln2 rad14 strain, at 50.0 µM, active compounds read high. A digest of the protocol:
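cln2 rad14 yeast strain; compound exposure; growth inhibition read vs vehicle controls.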

Assay [5] is described as follows: NCI Yeast Anticancer Drug Screen. Data for the bub3 strain (AID 167). As to conditions: S. cerevisiae bub3 mutant strain, at 50.0 µM, active compounds read high. A digest of the protocol: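 Growth of a checkpoint-deficient yeast mutant is measured after compound exposure. Values represent inhibition relative to vehicle.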
A short description of assay [6]: NCI Yeast Anticancer Drug Screen. Data for the mlh1 rad18 strain (AID 175). The conditions noted are these: S. cerevisiae mlh1 rad18 strain growth inhibition; at 50.0 µM; active compounds read high. A digest of the protocol: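 Yeast w/ defined DNA-repair lesions; compound exposure; growth vs vehicle controls → % inhibition.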

For `Cc1ccc(CCl)c(O)c1`, the growth inhibition in assay [1] is -25.7%; in assay [2] it was -14.6%; in assay [3] it was -6%; in assay [4], -12.5%; in assay [5] it was 7.1%; in assay [6], -0.8%.
Regarding `CCCCC(CC)COP(OCC(CC)CCCC)OCC(CC)CCCC.[Br][Hg][Br]` (centres undefined), the growth inhibition in assay [1] is 4.55%; in assay [2], -3.1%; in assay [3] it was -10.8%; in assay [4] it was -8.25%; in assay [5], -8.95%; in assay [6] it was -6.4%.
`O=[N+]([O-])CCCl`: the growth inhibition in assay [1] was 3.8%; in assay [2] it was 2.1%; in assay [3], -3.4%; in assay [4] it was 3.9%; in assay [5], 3.95%; in assay [6] it was -3.9%.
In the case of `CC(=O)NN=C(N)N`, the growth inhibition in assay [1] was 3.15% and -2%; in assay [2] it was -1.5% and 2.75%; in assay [3], -0.55% and 11.7%; in assay [4] it was -29.9% and -24.1%; in assay [5], -6.75% and -10.2%; in assay [6], 14.1% and 5.9%.
Take `CCOP(=O)(OCC)C(F)(F)CC1CCCCC1`: the growth inhibition in assay [1] is -17.1%; in assay [2] it was -25.6%; in assay [3] it was -19.4%; in assay [4], -59%; in assay [5], 26.2%; in assay [6] it was -9.85%.
For `CC(Cc1ccc(O)cc1)NCC(O)c1ccc(O)c(O)c1` (centres undefined), the growth inhibition in assay [1] is 10.6%; in assay [2] it was 15.3%; in assay [3] it was 3.4%; in assay [4], 0.55%; in assay [5], -7.45%; in assay [6], 22.9%.
In the case of `Cc1cc(Cc2cc(C)c(NC(=O)C(=O)C3C(=O)NC(=S)NC3=O)c(C(C)C)c2)cc(C(C)C)c1NC(=O)C(=O)C1C(=O)NC(=S)NC1=O`, the growth inhibition in assay [1] is -20.6%; in assay [2], -8%; in assay [3], -18.9%; in assay [4], 21.6%; in assay [5], 8.55%; in assay [6], -11.7%.
On to `NCC#CCNCCCN1CC1`, for which the growth inhibition was 8.2% in assay [1]; 47.2% in assay [2]; -9.4% in assay [3]; 16.9% in assay [4]; -1.55% in assay [5]; -41.5% in assay [6].
As to `COc1ccc(CCN(C)Cc2cccc(OC)c2OC)cc1OC`, the growth inhibition in assay [1] was -17.1%; in assay [2], -5.85%; in assay [3], -3.85%; in assay [4], -0.95%; in assay [5], -16.1%; in assay [6], -2.1%.
With `N#CC(C#N)=Cc1ccco1`, the growth inhibition in assay [1] was -7.95%; in assay [2], 6.15%; in assay [3] it was 24.7%; in assay [4], -42.4%; in assay [5], -3.85%; in assay [6], 5.5%.
As for `O=C(O)C1C2Cc3ccccc3C21` (centres undefined), the growth inhibition in assay [1] is 18.1%; in assay [2], 10.4%; in assay [3], -8.35%; in assay [4], -5.9%; in assay [5], -20.3%; in assay [6], -12.6%.
Take `CCN(CC)C1=C(N(CC)CC)C(N(CC)CC)=C(N(CC)CC)C1=O.[C-]#[O+].[C-]#[O+].[C-]#[O+].[Fe]`: the growth inhibition in assay [1] was -45.6%; in assay [2], -13.2%; in assay [3], -22.1%; in assay [4], -2.65%; in assay [5], -16.6%; in assay [6], -33.8%.
As for `CN(C)c1ccc(N=[N+]=[N-])cc1`, the growth inhibition was 3.05% in assay [1]; 11% in assay [2]; 10.3% in assay [3]; -74.8% in assay [4]; -6.45% in assay [5]; 8.15% in assay [6].
Turning to `CS(=O)(=O)OCCN(CCCl)c1cc(C(N)=O)c([N+](=O)[O-])cc1[N+](=O)[O-]`, the growth inhibition was -6.8% in assay [1]; -5.5% in assay [2]; 5.45% in assay [3]; -16.4% in assay [4]; -11.4% in assay [5]; -1.65% in assay [6].
For the compound `CC(C)(C)C1=CC(=C(P(=O)(O)O)P(=O)(O)O)C=C(C(C)(C)C)C1=O`, the growth inhibition in assay [1] was -32.6%; in assay [2] it was -12.7%; in assay [3], -49.5%; in assay [4] it was -21.9%; in assay [5] it was -47.8%; in assay [6], -34.5%.
Take `Nc1ncnc2c1c(Cl)cn2C1OC(CO)C(O)C1O` (centres undefined): the growth inhibition is 10.1% in assay [1]; 15.2% in assay [2]; 12% in assay [3]; 32.4% in assay [4]; 19.2% in assay [5]; 26.4% in assay [6].
On to `COC(=O)C[CH2][Sn]([CH2]CC(=O)OC)([c]1ccccc1)[c]1ccccc1`, for which the growth inhibition is 7.95% in assay [1]; 30.7% in assay [2]; -6.7% in assay [3]; -15.7% in assay [4]; 14.4% in assay [5]; -25.4% in assay [6].
As for `CC(=O)[O-].Cn1ccnc1CNCc1nccn1C.[Cu+2].[O-][Cl+3]([O-])([O-])[O-]`, the growth inhibition in assay [1] is 18.9%; in assay [2], 3.2%; in assay [3], 3.3%; in assay [4] it was 18.6%; in assay [5], -1.4%; in assay [6], 5.25%.
Turning to `Cc1ccc2c(O)c3c(cc2c1)C(=O)c1c2c(cc(O)c1C3=O)C1(C)OC(O2)C(O)C(N(C)C)C1O` (centres undefined), the growth inhibition in assay [1] is 86.7% (active); in assay [2], 87.9% (active); in assay [3], 90.9% (active); in assay [4] it was 87.7% (active); in assay [5], 87.8% (active); in assay [6] it was 85.5% (active).
